This note sets out measurements from PubChem BioAssay (EPA / NIEHS).

Assay [1] deals with Paired box protein Pax-6 (Homo sapiens) (UniProt P26367). Nature of the assay: ATG_Pax6_CIS: Attagene CIS-FACTORIAL HepG2 Assay for human Paired Box 6 (PAX6) (AID 2282956). The following applies: HepG2 CIS-FACTORIAL PAX6 reporter transcription, RNA readout; actives raise or lower the signal. An outline of the steps: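 Read-out is reporter transcript level, measured by RT-PCR with fluorescent primer extension and capillary electrophoresis after 24 h dosing of transfected HepG2 cells. Activity in either direction fitted relative to DMSO control.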
Sequence of Paired box protein Pax-6 (Homo sapiens) (P26367 whole entry, looked up): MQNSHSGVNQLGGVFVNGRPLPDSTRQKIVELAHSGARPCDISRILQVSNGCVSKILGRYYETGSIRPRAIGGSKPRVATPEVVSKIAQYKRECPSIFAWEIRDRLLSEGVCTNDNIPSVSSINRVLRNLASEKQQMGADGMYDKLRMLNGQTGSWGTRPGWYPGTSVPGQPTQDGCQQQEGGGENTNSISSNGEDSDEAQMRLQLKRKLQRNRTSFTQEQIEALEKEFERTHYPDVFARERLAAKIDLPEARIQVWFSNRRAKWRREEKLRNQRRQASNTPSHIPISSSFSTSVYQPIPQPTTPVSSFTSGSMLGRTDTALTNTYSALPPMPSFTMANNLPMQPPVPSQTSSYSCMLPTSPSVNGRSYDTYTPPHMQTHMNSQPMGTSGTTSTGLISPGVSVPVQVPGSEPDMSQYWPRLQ

Assay [2] can be described thus: ATG_PXRE_CIS: Attagene CIS-FACTORIAL HepG2 Assay for human Pregnane X Receptor Element (PXRE) (AID 2282957). To be noted: HepG2 Attagene CIS-FACTORIAL PXRE reporter, mRNA; actives raise or lower the signal. The essentials:
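Endogenous transcription factor activity in HepG2 was gauged through induction of reporter mRNA driven by a cis-regulating promoter element, sampled 24 h post-treatment. Activity was fitted in both directions against DMSO negative control.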

A short description of assay [3]: ATG_RORE_CIS: Attagene CIS-FACTORIAL HepG2 Assay for human RAR-related Orphan Receptor Element (RORE) (AID 2282959). To be noted: HepG2 Attagene cis-factorial RORE reporter, mRNA; actives raise or lower the signal. An outline of the steps: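 Readout: fluorescent reporter mRNA by RT-PCR plus capillary electrophoresis, 24 h after dosing transfected HepG2 cells. Endogenous transcription factor activity on a cis promoter element is measured. Gain or loss of signal fitted against DMSO.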

Assay [4] is described as follows: ATG_Sox_CIS: Attagene CIS-FACTORIAL HepG2 Assay for human SRY-box transcription factor (SOX) (AID 2282960). The following applies: HepG2 Attagene cis-factorial SOX reporter, mRNA; actives raise or lower the signal. The essentials: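 Read-out: fluorescent RT-PCR products of SOX1-linked reporter transcripts resolved by capillary electrophoresis, fitted bidirectionally against DMSO. Transiently transfected HepG2 cells, 24 h after chemical exposure, endogenous transcription factor activity.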

Assay [5] deals with Transcription factor Sp1 (Homo sapiens) (UniProt P08047). Nature of the assay: ATG_Sp1_CIS: Attagene CIS-FACTORIAL HepG2 Assay for human Specificity Protein 1 (Sp1) (AID 2282961). To be noted: HepG2 Sp1 cis-reporter transcription, actives raise or lower the signal. An outline of the steps: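 Read-out: fluorescence of 6-FAM-labeled, HpaI-digested RT-PCR products separated by capillary electrophoresis. HepG2 cells carried transfected cis-element reporter units and were exposed to chemicals for 24 h; gain or loss of signal fitted relative to DMSO.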
Sequence of Transcription factor Sp1 (Homo sapiens) (P08047 whole entry, looked up): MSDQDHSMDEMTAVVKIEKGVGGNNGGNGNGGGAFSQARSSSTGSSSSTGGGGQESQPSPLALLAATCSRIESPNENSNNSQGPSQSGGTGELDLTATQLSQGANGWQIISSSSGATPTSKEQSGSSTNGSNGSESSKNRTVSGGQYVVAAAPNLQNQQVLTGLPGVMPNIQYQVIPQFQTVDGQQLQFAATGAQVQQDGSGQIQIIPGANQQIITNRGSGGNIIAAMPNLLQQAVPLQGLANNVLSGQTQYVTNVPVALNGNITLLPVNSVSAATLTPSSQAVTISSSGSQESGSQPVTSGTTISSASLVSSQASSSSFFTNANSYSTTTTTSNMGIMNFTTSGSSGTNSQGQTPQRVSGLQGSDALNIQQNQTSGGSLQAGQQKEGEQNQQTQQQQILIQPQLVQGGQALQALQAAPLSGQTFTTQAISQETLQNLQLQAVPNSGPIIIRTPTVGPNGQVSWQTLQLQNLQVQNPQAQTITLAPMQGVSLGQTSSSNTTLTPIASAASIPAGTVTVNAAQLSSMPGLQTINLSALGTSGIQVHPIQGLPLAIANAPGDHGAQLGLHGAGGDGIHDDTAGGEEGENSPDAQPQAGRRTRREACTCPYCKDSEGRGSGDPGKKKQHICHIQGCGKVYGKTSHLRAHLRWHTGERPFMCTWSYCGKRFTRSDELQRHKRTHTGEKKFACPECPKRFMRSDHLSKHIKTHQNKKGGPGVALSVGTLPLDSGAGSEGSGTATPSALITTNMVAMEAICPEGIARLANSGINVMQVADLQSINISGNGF

Assay [6] is described as follows: ATG_SREBP_CIS: Attagene CIS-FACTORIAL HepG2 Assay for human Sterol Regulatory Element Binding (SREBP) (AID 2282962). The following applies: HepG2 Attagene cis-factorial SREBP reporter, mRNA; actives raise or lower the signal. An outline of the steps:
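Endogenous SREBP activity read as cis-element-driven reporter transcript in transiently transfected HepG2, 24 h post-dosing; quantified via RT-PCR plus capillary electrophoresis of fluorescent fragments. Gain or loss of signal fitted relative to DMSO baseline.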

The target in assay [7] is Signal transducer and activator of transcription 3 (Homo sapiens) (UniProt P40763). Nature of the assay: ATG_STAT3_CIS: Attagene CIS-FACTORIAL HepG2 Assay for human Signal Transducer and Activator of Transcription 3 (STAT3) (AID 2282963). The following applies: HepG2, Attagene cis-factorial STAT3 reporter transcription; actives raise or lower the signal. An outline of the steps:
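Cis-factorial format: endogenous transcription factors in HepG2 drive transfected reporter units. After 24 h treatment, reporter RNA was reverse-transcribed, amplified, FAM-labelled and HpaI-digested before CE analysis; activity scored in both directions against DMSO.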

A short description of assay [8]: ATG_TA_CIS: Attagene CIS-FACTORIAL HepG2 Assay for human TA Basal Promoter (AID 2282964). To be noted: HepG2 Attagene CIS-factorial TA basal promoter reporter; actives raise or lower the signal. An outline of the steps:
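Multiplexed mRNA reporter assay, HepG2, 24 h. Reporter cDNA amplified, 6-FAM primer-extended, HpaI-cut, CE-sized; DMSO = negative control and baseline.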

Assay [9] in a line: ATG_TCF_b_cat_CIS: Attagene CIS-FACTORIAL HepG2 Assay for human T-Cell-Factor with beta-catenin (TCF/b-cat) (AID 2282965). The following applies: HepG2 TCF/beta-catenin cis-reporter transcription, actives raise or lower the signal. An outline of the steps: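 Endogenous transcription factor activity is captured through cis-promoter reporter constructs transiently introduced into human HepG2 liver cells. Induced reporter mRNA is measured after 24 h and fitted bidirectionally relative to DMSO.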

A short description of assay [10]: ATG_TAL_CIS: Attagene CIS-FACTORIAL HepG2 Assay for human TAL Basal Promoter (AID 2282966).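 Further: background control endpoint measuring basal TAL promoter reporter mRNA not a specific factor.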 To be noted: HepG2 Attagene cis-factorial TAL promoter reporter; actives raise or lower the signal. An outline of the steps: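 Endogenous transcription-factor activity is sensed in HepG2 cells through transfected cis-promoter reporter constructs. After 24 h dosing, reporter transcripts are quantified by RT-PCR and capillary electrophoresis. Gain or loss of signal is fitted relative to DMSO.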

Assay [11] can be described thus: ATG_TGFb_CIS: Attagene CIS-FACTORIAL HepG2 Assay for human Transforming Growth Factor (TGF) (AID 2282967). The following applies: HepG2 Attagene CIS TGFb reporter, mRNA transcription; actives raise or lower the signal. An outline of the steps: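 Transcript-level reporter readout: HepG2 transfectants, 24 h exposure, RNA to cDNA, reporter-specific PCR, fluorescent primer extension, capillary sizing against ROX standards. Gain- or loss-of-signal relative to DMSO.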

Assay [12] deals with Estrogen receptor (Homo sapiens) (UniProt P03372). Description: ATG_ERa_TRANS: Attagene TRANS-FACTORIAL HepG2 Assay for human Estrogen Receptor alpha (ERa) (AID 2282970; active means hit-call score of the fitted dose curve at least 0.9, where 1 is the maximum). To be noted: HepG2 Attagene TRANS ERa GAL4 reporter, mRNA. An outline of the steps:
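Transfected HepG2 cells carrying GAL4-UAS-driven reporter units were dosed for 24 hours. Total RNA was reverse-transcribed, reporter sequences PCR-amplified, FAM-labelled, HpaI-digested and resolved by capillary electrophoresis. Increases over DMSO control defined activity.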

Assay [13] addresses X-box-binding protein 1 (Homo sapiens) (UniProt P17861). Nature of the assay: ATG_Xbp1_CIS: Attagene CIS-FACTORIAL HepG2 Assay for human X-box Binding Protein 1 (XBP1) (AID 2282972). The following applies: HepG2 XBP1 cis-element reporter, Attagene multiplex; actives raise or lower the signal. The essentials: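 Reporter transcripts were quantified by RT-PCR with fluorescent primer extension and capillary electrophoresis after 24 h chemical exposure. Cells: transiently transfected HepG2 carrying cis-regulated reporter constructs; data fitted bidirectionally relative to DMSO.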

Assay [14] in a line: ATG_VDRE_CIS: Attagene CIS-FACTORIAL HepG2 Assay for human Vitamin D Receptor Element (VDRE) (AID 2282968). To be noted: HepG2 VDRE cis-reporter transcription, actives raise or lower the signal. An outline of the steps: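 Measures endogenous factor activity through cis-element-driven reporter transcripts in transiently transfected HepG2. Cells are treated 24 h; reporter mRNA is quantified by RT-PCR and capillary electrophoresis; fitting is bidirectional.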

Assay [15] addresses Steroid hormone receptor ERR1 (Homo sapiens) (UniProt P11474). Nature of the assay: ATG_ERRa_TRANS: Attagene TRANS-FACTORIAL HepG2 Assay for human Estrogen-Related Receptor alpha (ERRa) (AID 2282971; active means hit-call score of the fitted dose curve at least 0.9, where 1 is the maximum). To be noted: HepG2 Attagene TRANS reporter, ERRa transactivation. An outline of the steps: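 HepG2 cells were transiently transfected with multiple GAL4-UAS reporter units, then dosed with compound for 24 h. Total RNA was reverse-transcribed, reporter cDNA PCR-amplified and fluorescently labelled, and fragments resolved by capillary electrophoresis; induction was compared with DMSO.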

Assay [16] in a line: ATG_M_19_TRANS: Attagene TRANS-FACTORIAL HepG2 Assay for M19 Transcription Factor (Internal Marker) (AID 2282974; active means hit-call score of the fitted dose curve at least 0.9, where 1 is the maximum). To be noted: HepG2 Attagene TRANS-FACTORIAL M19 internal marker reporter. The essentials:
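24 h chemical exposure of transiently transfected HepG2 (MRTU library). RNA → oligo(dT) RT → PCR → 6-FAM labelling → HpaI cut → CE fluorescence. Positive-direction fit vs DMSO baseline; background internal-marker readout.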

Assay [17] can be described thus: ATG_GAL4_TRANS: Attagene TRANS-FACTORIAL HepG2 Assay for GAL4 (Internal Marker) (AID 2282976; active means hit-call score of the fitted dose curve at least 0.9, where 1 is the maximum). The following applies: HepG2 Attagene TRANS GAL4 internal marker reporter. The essentials: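 Fluorescence from capillary electrophoresis of labelled RT-PCR products quantifies reporter mRNA induction after 24 h dosing of HepG2 cells carrying transfected GAL4-UAS reporter transcription units. Vehicle DMSO serves as baseline.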

Assay [18] has as its target Estrogen-related receptor gamma (Homo sapiens) (UniProt P62508). Description: ATG_ERRg_TRANS: Attagene TRANS-FACTORIAL HepG2 Assay for human Estrogen-Related Receptor gamma (ERRg) (AID 2282977; active means hit-call score of the fitted dose curve at least 0.9, where 1 is the maximum;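 further: hits increase reporter signal over DMSO so potencies reflect activators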). The following applies: HepG2 Attagene TRANS reporter, ERRg transactivation. The essentials: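 Exogenous NR-Gal4 chimera activity was assessed in HepG2 cells bearing transfected GAL4-UAS reporters. After 24 h dosing, total RNA underwent RT-PCR, fluorescent primer extension and HpaI digestion before capillary electrophoresis, with gain of signal scored against DMSO.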

Assay [19] addresses Nuclear receptor subfamily 1 group I member 3 (Homo sapiens) (UniProt Q14994). Description: ATG_CAR_TRANS: Attagene TRANS-FACTORIAL HepG2 Assay for human Constitutive Androstane Receptor (CAR) (AID 2282969; active means hit-call score of the fitted dose curve at least 0.9, where 1 is the maximum;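 further: activators raise reporter mRNA above DMSO so AC50 marks induction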). To be noted: HepG2 Attagene TRANS-FACTORIAL CAR reporter. An outline of the steps:
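Signal is reporter mRNA induction relative to DMSO, measured 24 h after dosing by RT-PCR with fluorescent primer extension and capillary electrophoresis. Human HepG2 liver cells carried transiently transfected chimeric NR-Gal4/GAL4-UAS reporter constructs.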

One may read the AC50 as the concentration giving half of the maximal activity seen.

Inconclusive results are not listed. Active and inactive are the calls of the source. How the source made its calls, unless noted: active means hit-call score of the fitted dose curve at least 0.9, where 1 is the maximum; inactive means score below 0.9.

Sequence of Signal transducer and activator of transcription 3 (Homo sapiens) (P40763 whole entry, looked up): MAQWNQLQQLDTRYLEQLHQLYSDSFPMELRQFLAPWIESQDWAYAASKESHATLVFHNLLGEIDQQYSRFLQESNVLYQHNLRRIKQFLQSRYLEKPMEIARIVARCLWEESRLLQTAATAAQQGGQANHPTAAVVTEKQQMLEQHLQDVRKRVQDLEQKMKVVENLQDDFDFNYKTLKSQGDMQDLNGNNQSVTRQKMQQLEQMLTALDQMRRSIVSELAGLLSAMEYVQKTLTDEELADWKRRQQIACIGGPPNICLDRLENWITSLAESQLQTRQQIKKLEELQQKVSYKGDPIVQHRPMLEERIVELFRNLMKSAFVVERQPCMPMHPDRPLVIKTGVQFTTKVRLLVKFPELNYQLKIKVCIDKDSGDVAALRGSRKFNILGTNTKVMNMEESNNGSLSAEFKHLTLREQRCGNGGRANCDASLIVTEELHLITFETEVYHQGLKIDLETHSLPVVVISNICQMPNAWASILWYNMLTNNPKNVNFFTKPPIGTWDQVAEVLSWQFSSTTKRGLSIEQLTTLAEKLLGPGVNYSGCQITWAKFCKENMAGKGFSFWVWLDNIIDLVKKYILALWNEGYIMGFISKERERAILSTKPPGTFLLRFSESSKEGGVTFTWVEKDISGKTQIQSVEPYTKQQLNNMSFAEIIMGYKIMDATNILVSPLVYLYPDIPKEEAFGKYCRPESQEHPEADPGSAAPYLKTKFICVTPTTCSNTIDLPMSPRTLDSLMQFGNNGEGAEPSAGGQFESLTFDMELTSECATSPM
Sequence of X-box-binding protein 1 (Homo sapiens) (P17861 whole entry, looked up): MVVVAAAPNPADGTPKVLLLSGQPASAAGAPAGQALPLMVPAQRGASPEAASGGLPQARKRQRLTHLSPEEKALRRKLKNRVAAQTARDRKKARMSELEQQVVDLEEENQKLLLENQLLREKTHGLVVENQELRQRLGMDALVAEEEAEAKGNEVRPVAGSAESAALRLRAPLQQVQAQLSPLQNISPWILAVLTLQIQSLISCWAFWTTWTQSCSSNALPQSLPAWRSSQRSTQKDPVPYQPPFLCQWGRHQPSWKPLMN
Sequence of Steroid hormone receptor ERR1 (Homo sapiens) (P11474 whole entry, looked up, the tested form may be a part): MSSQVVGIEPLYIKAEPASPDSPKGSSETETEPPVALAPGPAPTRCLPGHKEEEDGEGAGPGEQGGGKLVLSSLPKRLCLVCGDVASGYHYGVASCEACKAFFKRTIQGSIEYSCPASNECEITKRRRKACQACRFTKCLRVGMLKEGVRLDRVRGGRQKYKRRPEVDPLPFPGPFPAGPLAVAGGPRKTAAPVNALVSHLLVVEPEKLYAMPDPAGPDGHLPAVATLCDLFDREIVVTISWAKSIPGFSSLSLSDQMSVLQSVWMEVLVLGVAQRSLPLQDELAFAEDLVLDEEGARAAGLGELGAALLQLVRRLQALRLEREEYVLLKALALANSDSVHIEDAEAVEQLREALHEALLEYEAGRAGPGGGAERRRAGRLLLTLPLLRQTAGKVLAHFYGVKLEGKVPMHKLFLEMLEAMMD
Sequence of Estrogen receptor (Homo sapiens) (P03372 whole entry, looked up, the tested form may be a part): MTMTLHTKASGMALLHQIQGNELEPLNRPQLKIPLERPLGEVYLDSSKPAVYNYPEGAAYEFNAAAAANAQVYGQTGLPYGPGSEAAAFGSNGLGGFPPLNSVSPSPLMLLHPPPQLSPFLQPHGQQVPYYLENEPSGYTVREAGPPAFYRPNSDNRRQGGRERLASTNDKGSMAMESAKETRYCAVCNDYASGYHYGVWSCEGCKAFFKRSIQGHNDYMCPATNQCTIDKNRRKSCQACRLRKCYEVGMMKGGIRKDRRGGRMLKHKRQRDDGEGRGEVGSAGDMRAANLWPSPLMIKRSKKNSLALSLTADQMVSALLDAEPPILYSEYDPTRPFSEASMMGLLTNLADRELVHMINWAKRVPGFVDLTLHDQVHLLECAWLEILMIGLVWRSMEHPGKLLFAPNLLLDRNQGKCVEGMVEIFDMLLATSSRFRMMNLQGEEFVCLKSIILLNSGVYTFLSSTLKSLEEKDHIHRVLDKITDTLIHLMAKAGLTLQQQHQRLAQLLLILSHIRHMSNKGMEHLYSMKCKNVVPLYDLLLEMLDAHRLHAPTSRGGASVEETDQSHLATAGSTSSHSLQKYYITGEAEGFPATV
Sequence of Estrogen-related receptor gamma (Homo sapiens) (P62508 whole entry, looked up, the tested form may be a part): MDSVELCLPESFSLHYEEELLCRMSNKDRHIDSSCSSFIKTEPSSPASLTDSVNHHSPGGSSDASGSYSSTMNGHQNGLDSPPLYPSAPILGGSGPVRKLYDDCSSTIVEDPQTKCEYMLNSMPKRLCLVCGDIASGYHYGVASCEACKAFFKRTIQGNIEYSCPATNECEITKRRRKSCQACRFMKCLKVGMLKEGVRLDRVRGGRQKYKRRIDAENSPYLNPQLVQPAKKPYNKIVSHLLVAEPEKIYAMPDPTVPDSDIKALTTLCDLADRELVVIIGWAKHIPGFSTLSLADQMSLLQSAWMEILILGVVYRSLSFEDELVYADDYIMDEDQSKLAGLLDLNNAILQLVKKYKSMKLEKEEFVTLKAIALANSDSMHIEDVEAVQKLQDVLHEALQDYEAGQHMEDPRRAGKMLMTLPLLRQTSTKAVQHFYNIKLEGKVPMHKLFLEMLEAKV
Sequence of Nuclear receptor subfamily 1 group I member 3 (Homo sapiens) (Q14994 whole entry, looked up, the tested form may be a part): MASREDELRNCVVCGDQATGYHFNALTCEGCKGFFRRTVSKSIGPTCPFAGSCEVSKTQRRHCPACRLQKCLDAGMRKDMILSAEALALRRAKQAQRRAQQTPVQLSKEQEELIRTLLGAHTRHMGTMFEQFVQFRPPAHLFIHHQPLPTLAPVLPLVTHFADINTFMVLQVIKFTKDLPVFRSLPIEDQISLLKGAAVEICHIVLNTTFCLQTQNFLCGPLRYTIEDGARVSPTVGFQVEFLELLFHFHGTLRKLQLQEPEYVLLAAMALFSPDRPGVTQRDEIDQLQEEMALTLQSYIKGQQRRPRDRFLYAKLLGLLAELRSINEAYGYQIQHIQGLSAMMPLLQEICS

Take `CC(=O)/C=C/C1=C(C)CCCC1(C)C`: the call in assay [1], in assay [3], in assay [4], in [5], in assay [6] and in [7] was inactive. The compound was called inactive in [8], in [9], in [10], in assay [11], in assay [12] and in [13]. Further, the AC50 in assay [2] is 1.42 µM (active).
With `COc1ccc(Cl)cc1C`, the outcome in assay [1], in assay [2], in assay [3], in assay [4], in assay [5] and in [6] was inactive. Moreover, the result in [7], in assay [8], in assay [9], in assay [10], in [11] and in [14] was inactive. Also, the call in assay [15], in assay [13], in assay [16], in [17] and in [18] was inactive.
As to `CCN(CC)CCOC(=O)c1ccc(N)cc1`, the result in assay [1], in assay [3], in assay [4], in [5], in [6] and in assay [7] was inactive. For the same compound, the call in assay [8], in assay [9], in assay [10], in [11], in assay [14] and in assay [15] was inactive. The compound was classed as inactive in assay [16], in [17] and in assay [18]. Besides, the AC50 in assay [2] was 45.9 µM (active).
Take `CC(=O)OCc1ccc2c(c1)OCO2`: the compound was called inactive in assay [1], in [3], in assay [4], in assay [5], in [6] and in [7]. For the same compound, the outcome in assay [9], in assay [10], in assay [11], in [14], in assay [19] and in assay [13] was inactive. Further, in assay [17], the compound was classed as inactive. Further, the AC50 in [2] is 26.9 µM (active).
Turning to `CC(=O)C=CC1=C(C)CCCC1(C)C`, the outcome in [1], in [3], in assay [4], in assay [5], in assay [6] and in [7] was inactive. Moreover, the result in assay [8], in assay [9], in assay [10], in [11], in assay [12] and in assay [13] was inactive. In [2], the concentration at half-maximal activity (AC50) was 0.716 µM (active).
`Sc1nc(S)nc(S)n1`: the compound was called inactive in [1], in assay [2], in [3], in [4], in assay [5] and in assay [6]. In addition, the outcome in assay [7], in assay [8], in assay [9], in [10], in assay [11] and in assay [14] was inactive. For the same compound, in assay [13], the compound was called inactive.
